BRCA1 expr act – increases BRCA1 expression; AID 624202; MCF7-BRCA1-FFLuc reporter, luminescence, 48 h; response scale: scaled: vehicle 0%, 10 µM genistein 100%; Potency, µM (top dose mostly 46.1 µM), inactives show at the highest dose activation, actives largely listed as activators; 380,000 tested, 1.1% active; also: potency is read from the fitted curve at half-maximal effect; nearly all actives have a fitted effect of over 80% in size
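MCF7 cells carrying a BRCA1-firefly luciferase reporter (2000 cells/well, phenol-red free MEM) were attached for 2 h at 37 °C, then given compounds for 48 h. Luminescence was read 15 min after luciferase reagent; activity normalized to genistein (10 microM) and DMSO.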
D3 antag – blocks the human D3 dopamine receptor; 360,000 tested, 2.5% active; max response, negative = inhibition, %; P35462; D3R cells, DiscoveRx beta-arrestin luminescence, antagonist mode; active compounds read low; AID 652054; in the data active = max response below about -50%; inconclusive = no clear call, values can overlap the other calls; also: % is scaled to controls: 0 for no effect and ±100 for the full control effect
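Cells expressing the human receptor were seeded at 1500 cells/well, incubated overnight at 37 degrees C in 5% CO2, then exposed to library compounds with dopamine controls for 90 minutes at 37 degrees C before luminescent detection.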
PTHR1 agonist – PTHR1 (human) receptor agonism; HEK293 GP2 PTHR1 cells, GloSensor cAMP luminescence, 1 h; Potency, µM (highest dose often 115 µM), for the others: at the highest dose activation, hits mostly activators; 410,000 tested, 0.075% active; AID 743266; also: potency is read from the fitted curve at half-maximal effect; nearly all actives have a fitted effect of over 55% in size
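HEK-293-derived GP2 cells expressing PTHR1 and a GloSensor cAMP reporter, 3,000/well, plated overnight, given luciferin plus IBMX (each 0.5 mM as added) for 1 h at 37 °C, then compound for 1 h at 37 °C. Luminescence was read after 15 min at room temperature.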
RGS4 inhibitor – inhibitors of human regulator of G protein signaling 4; P49798; Transcreener GDP fluorescence polarization, RGS4-accelerated GTP hydrolysis; Potency, µM (series often up to 114 µM), without a hit: at the top dose activity change, negative = inhibition, usual class: inhibitors; 390,000 tested, 0.039% active; AID 504845; also: potency is read from the fitted curve at half-maximal effect; % is scaled to controls: 0 for no effect and ±100 for the full control effect; nearly all actives have a fitted effect of over 75% in size
Target sequence (P49798 whole entry, looked up): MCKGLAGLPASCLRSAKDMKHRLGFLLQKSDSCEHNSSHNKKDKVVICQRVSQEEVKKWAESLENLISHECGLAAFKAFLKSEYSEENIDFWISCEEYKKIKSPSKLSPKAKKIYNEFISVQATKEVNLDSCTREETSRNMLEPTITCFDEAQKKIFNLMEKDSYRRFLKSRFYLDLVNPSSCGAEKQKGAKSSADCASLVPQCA
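MLSMR compounds (23 nl, pin-transferred) preincubated 10 min at room temperature with a 500nM (2x) first reagent, then RGS4 at 900nM (2x) plus Transcreener GDP mix added; fluorescence polarization (620/688 nm) read before and after 90 min at 30 °C.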
B2AR arrestin – agonists driving beta-arrestin recruitment to human beta2-adrenergic receptor; P07550; beta-arrestin recruitment to beta2AR, cell-based reporter; Potency, µM (titrated, usually from 46.1 µM), inactives show top-dose activation, actives largely listed as activators; 330,000 tested, 0.02% active; AID 492947;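 also: potency is read from the fitted curve at half-maximal effect; 0% = DMSO controls and full agonism = EC100 isoproterenol or metaproterenol; nearly all actives have a fitted effect of over 65% in size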
Target sequence (P07550 whole entry, looked up): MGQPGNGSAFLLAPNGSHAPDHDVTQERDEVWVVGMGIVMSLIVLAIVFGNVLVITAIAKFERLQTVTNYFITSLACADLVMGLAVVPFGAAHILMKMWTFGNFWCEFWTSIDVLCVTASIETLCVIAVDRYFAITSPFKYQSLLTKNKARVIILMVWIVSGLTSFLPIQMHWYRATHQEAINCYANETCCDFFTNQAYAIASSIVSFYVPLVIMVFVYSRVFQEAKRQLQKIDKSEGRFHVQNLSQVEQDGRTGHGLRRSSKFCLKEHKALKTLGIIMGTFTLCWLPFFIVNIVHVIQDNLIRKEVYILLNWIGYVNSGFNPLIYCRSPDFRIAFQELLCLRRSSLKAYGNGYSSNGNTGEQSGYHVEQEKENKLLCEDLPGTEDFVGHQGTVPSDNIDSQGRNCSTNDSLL
D3 ag – agonists of human D3 dopamine receptor | P35462 | D3R DiscoveRx beta-arrestin cells, luminescence, 90 min | max activation, % | 410,000 tested, 0.58% active | AID 652048; in the data active = max activation above about 30%; also: 0% is about no effect
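Agonist-mode cell screen: cells plated at 1500/well and incubated overnight at 37 °C, then exposed to library compounds for 90 min at 37 °C. Detection reagent was added for 30–60 min at room temperature, and luminescence was read.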
Numbers without * were called inactive; i = inactive; ? = inconclusive; · = no result shown; [ ] = remark or other dose. This is a sample that favours compounds with a hit; in the whole collection about 3.7% have one here. Unless noted, calls follow the shape of the dose curve; as a rule, active = well fitted curve in the direction sought with a large enough effect; inconclusive = small, poorly fitted or top-dose-only effect, or another doubt; inactive = no such curve, though single readings can be large; an effect the other way counts as inactive or inconclusive.

SMILES	BRCA1 expr act	D3 antag	PTHR1 agonist	RGS4 inhibitor	B2AR arrestin	D3 ag
COc1ccc(Cl)cc1NC(=O)NC1CCCCC1	-19.2%	0.0	-4.8%[57.5 µM]	4.6%	-0.3%	-10.0
COc1ccccc1N1CCN(S(=O)(=O)c2ccccc2)CC1	1.1%	-3.9	-1.8%[57.5 µM]	-4.8%	-0.3%	0.5
COc1ccc(/C=C/C(=O)NNC(=O)c2cc(C)oc2C)cc1	3.6%	2.5	-4.5%	3.7%	0.2%	2.7
Oc1cccc2ccc(/C=C/c3ccccc3Cl)nc12	-34.9%	-175.9*	-4.8%	10.8%	0.3%	-22.1
O=C(NC(c1ccc(Cl)cc1)c1ccsc1)C1CCN(CCOc2ccc(Cl)cc2)CC1 (stereo unspecified)	2.1%	-84.3*	-51.1%	·	·	-15.9
O=Cc1ccc(CS)cc1	7.4%	·	·	·	·	·
CCS(=O)(=O)c1ncc(Cl)c(C(=O)NCc2ccccc2)n1	·	·	-0.5%	-17.7%	·	-16.7
O=[N+]([O-])c1cccc(C(O)C23CN4CN(CN(C4)C2)C3)c1 (stereo unspecified)	-5.4%	-2.8	i	21.2%	-0.3%	-20.7
CC1(C(=O)Nc2cccc(C(F)(F)F)c2)Cc2c(-c3ccc4c(c3)OCO4)ccnc2O1 (stereo unspecified)	-48.6%	-59.3*	1.7%	·	·	-15.4
O=C(Cn1cc(SCc2ccccc2Cl)c2ccccc21)N1CCOCC1	11.2µM*	-7.2	-22.1%	0.1%	-0.4%	0.8
CCC(C)Sc1ccc(-c2nc3cnccn3c2NC2CCCCC2)cc1 (stereo unspecified)	-31.5%	73.9	-88.4%	25.8%	-1.0%	26.2
CCOc1ccccc1NC(=O)COC(=O)c1nc2nccc(C)n2n1	-3.1%	15.3	-2.2%	1.9%	-1.4%	7.7
Cc1ccc(S(=O)(=O)C[C@@H]2OC3CCCCC3N2S(=O)(=O)c2ccc(C)cc2)cc1 (stereo partly specified)	·	-16.3	-5.0%	·	·	2.7
Nc1c(N(CCC2=CCCCC2)C(=O)COc2ccc(F)cc2Cl)c(=O)[nH]c(=O)n1Cc1ccccc1	-75.5%	-91.5*	-24.7%	-0.1%	·	-24.1
COc1ccc(C(=O)Cc2cc3cccc(OC)c3oc2=O)cc1	15.8µM*	8.1	-28.2%	2.9%	-0.5%	-1.0
CC(=O)Nc1ccc(S(=O)(=O)NCC2CCC(C(=O)NCCc3ccc(C)cc3)CC2)cc1 (stereo unspecified)	·	·	-9.9%	4.5%	·	-1.3
CCN(CC)C(=O)C1CCN(Cc2cccc(OCc3ccccc3)c2)CC1	-18.2%	-61.1*	i	3.5%	0.4%	1.1
COc1ccc(C(NC(=O)C2CCN(CCOc3ccc(Cl)cc3Cl)CC2)c2ccccn2)cc1 (stereo unspecified)	-61.7%	-69.6*	-4.9%	·	·	-24.4
CNC(=O)c1cnc2sc(N3CCCCCC3)nn2c1=O	·	·	i	2.4%	·	4.7
CC(C)C1=CC2=CC[C@@H]3[C@](C)(CCC[C@@]3(C)C(=O)O)[C@H]2CC1	·	·	·	·	·	-10.4
O=S(=O)(c1ccc(F)c(F)c1)N1CCN(Cc2ccc3c(c2)OCO3)CC1	-18.1%	-2.5	i	-15.7%	0.5%	-10.7
Cn1c(=O)cc(SCC(=O)NCCCN2CCN(c3ccccc3F)CC2)c2ccccc21	-8.1%	-71.1*	i	34.2%	-0.3%	-5.4
CCN1C(=O)c2ccccc2S(=O)c2ccc(C(=O)NCc3ccc(OC)cc3)cc21 (stereo unspecified)	-22.7%	-51.2*	-3.5%	11.9%	0.2%	-6.7
COc1ccc(C(CNC(=O)c2cc3c(s2)CCC(C)C3)N2CCOCC2)cc1 (stereo unspecified)	-28.6%	-103.2*	-16.7%	12.5%	0.0%	-28.1
CC(C)C(=O)NCCn1ccc2ccccc21	2.7%	-53.3*	i	-26.9%	-0.6%	-3.1
SMILES	BRCA1 expr act	D3 antag	PTHR1 agonist	RGS4 inhibitor	B2AR arrestin	D3 ag
COc1ccc(-n2nc3c(c2NC(=O)C24CC5CC(CC(C5)C2)C4)CS(=O)C3)cc1 (stereo unspecified)	10.3%	-55.7*	-19.7%	9.0%	-0.7%	-3.5
O=C(Cc1ccccc1[N+](=O)[O-])N/N=C/c1cccnc1	0.7%	-4.7	i	-18.7%	0.4%	-3.9
CCN1c2ccccc2-c2nc(SCC(=O)Nc3cc(C)c(Cl)cc3OC)ncc2S1(=O)=O	·	·	-33.1%	-26.0%	·	-3.7
O=C(Nc1ccc(-c2csc(-c3ccccc3)n2)cc1)c1ccccc1Cl	-64.0%	-5.0	?	-10.1%	0.4%	-8.1
CC(C)n1c(/C=C/c2ccccc2)nc2ccccc21	2.24µM*	19.8	-16.0%	-9.9%	3.5%	-2.9
Cc1cc(NS(=O)(=O)c2ccc(NC(=S)NC(=O)c3cccnc3)cc2)no1	-23.3%	-51.0*	i	?	-0.2%	-14.6
COc1ccc(CC(N)c2csc(NC(=O)Nc3ccccc3C(C)C)n2)cc1 (stereo unspecified)	0.0%	-54.5*	22.5%	·	·	-12.5
CCCOc1ccc(-c2nc(SCC(=O)c3ccc(Cl)cc3)n[nH]2)cc1	·	·	-19.9%	-38.6%	·	-4.9
O=C(c1ccc2oc(CCCc3ccccc3)nc2c1)N1CCCC1	7.08µM*	8.2	-4.1%	-18.6%	-0.3%	-1.3
Cc1ccc(NC(=S)NNC(=O)c2nn(C)cc2Cl)cc1	-0.9%	-53.7*	-7.4%	-25.7%	0.2%	-2.1
CC1CC2(C)C(=CC1=O)CCC1C2C(O)CC2(C)C1CCC2(O)C(=O)CO (stereo unspecified)	-31.5%	-4.2	i	-1.0%	·	10.3
Cc1ccc(-c2noc(-c3nnn(CC(=O)Nc4ccc(C)cc4Cl)c3N)n2)cc1	·	·	i	4.9%	·	3.7
C[C@H]1CN([C@@H](C)CO)C(=O)CCCn2nncc2CO[C@@H]1CN(C)Cc1ccccc1C(F)(F)F	-11.0%	15.7	-3.1%	·	·	2.2
Cc1ccc(CNn2cnnc2SCc2ccc(F)cc2)cc1	-15.3%	16.2	i	-8.5%	0.1%	17.7
CN1CCN(/N=C/c2ccc(OCc3ccccc3)cc2)CC1	7.94µM*	?	-47.2%	10.4%	0.2%	-15.1
O=c1ccn([C@@H]2O[C@H](COP(=O)(O)O)[C@@H](O)[C@H]2O)c(=O)[nH]1	·	·	·	37.7µM*	·	·
COc1cc(O)cc(O)c1C(=O)/C=C/c1ccccc1	-35.9%	0.0	-51.6%	17.1%	0.0%	-31.9
CC(=O)Nc1c(C)ccc2nsnc12	-7.2%	-77.1*	i	16.8%	0.2%	7.8
CCc1c(C)nc2nncn2c1Nc1ccc(C(C)C)cc1	·	·	i	6.8%	·	3.9

Assay outcomes as filed in PubChem.
